The source of these data is PubChem BioAssay (EPA / NIEHS).

Each structure is given as a SMILES string. The source made the active and inactive calls. The calls were made as follows: active = hit-call score of the fitted dose curve at least 0.9, where 1 is the maximum; inactive = score below 0.9.

Test [1] addresses Bile acid receptor (Homo sapiens) (UniProt Q96RI1). As to the kind of experiment: ATG_IR1_CIS: Attagene CIS-FACTORIAL HepG2 Assay for human Nuclear Receptor Subfamily 1 Group H Member 4 (NR1H4), IR1 submotif (AID 2282946). The following applies: IR1 reporter transcription, actives raise or lower the signal. In outline:
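Fluorescence of capillary-separated, HpaI-digested RT-PCR reporter products gave IR1-element mRNA induction in HepG2 cells 24 h after dosing. Endogenous transcription factors drove the cis-regulated reporters; activity was fitted bidirectionally against DMSO.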

Test [2] can be described thus: ATG_GRE_CIS: Attagene CIS-FACTORIAL HepG2 Assay for human Glucocorticoid Response Elements (GRE) (AID 2282947). Conditions: HepG2 GRE cis-reporter, Attagene multiplex mRNA; actives raise or lower the signal. In outline: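 Read-out: fluorescent reporter-transcript fragments separated by capillary electrophoresis after RT-PCR. Transiently transfected HepG2 cells carrying cis-element-driven reporter units were dosed for 24 h; gain or loss of signal fitted against DMSO control.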

Test [3] can be described thus: ATG_ISRE_CIS: Attagene CIS-FACTORIAL HepG2 Assay for human Interferon Regulatory Factor 1 (IRF1) binding to an Interferon-Stimulated Response Element (ISRE) (AID 2282948). Conditions: HepG2 ISRE cis-reporter (Attagene), mRNA transcription readout; actives raise or lower the signal. The method, boiled down:
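Uses HepG2 liver cells transfected with cis-regulated reporters and measures mRNA 24 h post-dosing through RT-PCR, primer-extension labelling and capillary electrophoresis, with DMSO as negative control.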

Test [4] can be described thus: ATG_M_06_CIS: Attagene CIS-FACTORIAL HepG2 Assay for M06 Transcription Factor (Internal Marker) (AID 2282950). Conditions: HepG2 Attagene CIS-FACTORIAL M06 internal marker reporter; actives raise or lower the signal. In outline:
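Read-out is fluorescence of labelled reporter cDNA fragments resolved by capillary electrophoresis after RT-PCR. Cells: HepG2 carrying transfected cis-promoter reporter units, treated 24 h. Gain or loss of signal fitted relative to DMSO.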

The target of test [5] is Hypoxia-inducible factor 1-alpha (Homo sapiens) (UniProt Q16665). Description: ATG_HIF1a_CIS: Attagene CIS-FACTORIAL HepG2 Assay for human Hypoxia Inducible Factor 1 (HIF1A) (AID 2282951). The following applies: HepG2 Attagene cis-factorial HIF1a reporter transcription; actives raise or lower the signal. The method, boiled down:
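Dosed 24 h, transfected HepG2 cells yielded total RNA whose reporter transcripts were RT-PCR-amplified and sized by capillary electrophoresis using fluorescent labelling; DMSO defined baseline, with gain and loss of signal both fitted.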

The target of test [6] is Hepatocyte nuclear factor 6 (Homo sapiens) (UniProt Q9UBC0). As to the kind of experiment: ATG_HNF6_CIS: Attagene CIS-FACTORIAL HepG2 Assay for human Hepatocyte Nuclear Factor 6 (HNF6) (AID 2282952). The following applies: HepG2 Attagene cis-factorial HNF6 reporter transcription; actives raise or lower the signal. In outline: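 Endogenous transcription factor activity in human HepG2 liver cells was captured through cis-regulated reporter constructs. After 24 h treatment, reporter mRNA was measured by RT-PCR with capillary electrophoresis, and activity was fitted in both directions relative to DMSO.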
Sequence of Hepatocyte nuclear factor 6 (Homo sapiens) (Q9UBC0 whole entry, looked up): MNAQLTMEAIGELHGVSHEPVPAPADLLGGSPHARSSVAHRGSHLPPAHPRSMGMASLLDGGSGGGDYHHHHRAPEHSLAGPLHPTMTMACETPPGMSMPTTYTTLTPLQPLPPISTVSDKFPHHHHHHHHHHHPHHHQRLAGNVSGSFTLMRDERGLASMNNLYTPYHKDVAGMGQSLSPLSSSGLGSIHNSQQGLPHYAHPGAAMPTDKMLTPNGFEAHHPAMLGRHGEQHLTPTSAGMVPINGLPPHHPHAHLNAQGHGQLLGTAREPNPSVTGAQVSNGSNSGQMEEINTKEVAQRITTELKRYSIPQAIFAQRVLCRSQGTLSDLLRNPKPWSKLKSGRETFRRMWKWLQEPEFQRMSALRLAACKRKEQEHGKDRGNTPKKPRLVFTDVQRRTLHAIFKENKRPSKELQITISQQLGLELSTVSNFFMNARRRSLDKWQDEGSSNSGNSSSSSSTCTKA

The target of test [7] is Heat shock factor protein 1 (Homo sapiens) (UniProt Q00613). As to the kind of experiment: ATG_HSE_CIS: Attagene CIS-FACTORIAL HepG2 Assay for human Heat Shock Transcription Factor 1 (HSE) (AID 2282953). The following applies: HepG2 HSE cis-reporter, Attagene RNA transcription; actives raise or lower the signal. The method, boiled down: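 HepG2, transient MRTU transfection, cis-promoter reporters (endogenous TF activity). 24 h compound. RNA → oligo(dT) RT → PCR → 6-FAM primer extension → HpaI cut → CE. Bidirectional fit vs DMSO.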
Sequence of Heat shock factor protein 1 (Homo sapiens) (Q00613 whole entry, looked up): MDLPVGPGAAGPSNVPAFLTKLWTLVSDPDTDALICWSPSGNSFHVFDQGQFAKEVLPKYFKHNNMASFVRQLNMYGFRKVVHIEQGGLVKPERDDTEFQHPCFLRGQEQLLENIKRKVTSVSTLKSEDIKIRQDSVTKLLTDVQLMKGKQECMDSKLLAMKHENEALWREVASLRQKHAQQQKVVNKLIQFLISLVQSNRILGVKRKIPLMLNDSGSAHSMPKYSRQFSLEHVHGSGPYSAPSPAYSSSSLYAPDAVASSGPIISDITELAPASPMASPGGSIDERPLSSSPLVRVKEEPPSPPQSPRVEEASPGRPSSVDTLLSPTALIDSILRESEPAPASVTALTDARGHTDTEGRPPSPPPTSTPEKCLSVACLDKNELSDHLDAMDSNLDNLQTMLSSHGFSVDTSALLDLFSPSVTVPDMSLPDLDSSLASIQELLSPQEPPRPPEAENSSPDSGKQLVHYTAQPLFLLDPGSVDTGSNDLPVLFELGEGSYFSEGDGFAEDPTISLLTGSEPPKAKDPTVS

A short description of test [8]: ATG_MRE_CIS: Attagene CIS-FACTORIAL HepG2 Assay for human Metal Responsive Element (MRE) (AID 2282954). Conditions: HepG2 MRE cis-reporter transcription, Attagene multiplex; actives raise or lower the signal. In outline: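 RT-PCR/capillary electrophoresis readout of reporter mRNA, 24 h post-dosing, in HepG2 cells transfected with multiplexed cis-regulated reporter constructs. Gain or loss of signal fitted bidirectionally against DMSO baseline.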

Test [9] can be described thus: ATG_PBREM_CIS: Attagene CIS-FACTORIAL HepG2 Assay for human Phenobarbital-responsive Enhancer Module (PBREM) (AID 2282955). The following applies: HepG2 PBREM cis-reporter, Attagene multiplexed transcription; actives raise or lower the signal. In outline: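 Transfected liver-derived HepG2 cells exposed 24 h; PBREM reporter transcript quantified via RT-PCR and capillary electrophoresis, with activity in either direction referenced to DMSO.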

Test [10] in a line: ATG_PXRE_CIS: Attagene CIS-FACTORIAL HepG2 Assay for human Pregnane X Receptor Element (PXRE) (AID 2282957). Conditions: HepG2 Attagene CIS-FACTORIAL PXRE reporter, mRNA; actives raise or lower the signal. In outline: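 Endogenous transcription factor activity in HepG2 was gauged through induction of reporter mRNA driven by a cis-regulating promoter element, sampled 24 h post-treatment. Activity was fitted in both directions against DMSO negative control.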

Test [11] can be described thus: ATG_PPRE_CIS: Attagene CIS-FACTORIAL HepG2 Assay for human Peroxisome Proliferator-activated Response Element (PPRE) (AID 2282958). The following applies: HepG2 PPRE cis-element reporter, Attagene transcription factor profiling; actives raise or lower the signal. In outline:
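Measured endpoint: PPRE-controlled reporter mRNA, detected by RT-PCR and capillary electrophoresis fluorescence, from transiently transfected HepG2 cells 24 h after dosing. Curves fitted in both directions using DMSO baseline.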

Test [12] can be described thus: ATG_Sox_CIS: Attagene CIS-FACTORIAL HepG2 Assay for human SRY-box transcription factor (SOX) (AID 2282960). The following applies: HepG2 Attagene cis-factorial SOX reporter, mRNA; actives raise or lower the signal. In outline: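 Gain- or loss-of-signal endpoint, fitted bidirectionally with DMSO as negative control. Based on reporter mRNA from transfected HepG2 cells harvested 24 h post-treatment and quantified via RT-PCR and capillary electrophoresis.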

Test [13] addresses Transcription factor Sp1 (Homo sapiens) (UniProt P08047). Description: ATG_Sp1_CIS: Attagene CIS-FACTORIAL HepG2 Assay for human Specificity Protein 1 (Sp1) (AID 2282961). Conditions: HepG2 Sp1 cis-reporter transcription, actives raise or lower the signal. The method, boiled down: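 Endpoint reflects endogenous Sp1 transcriptional activity, not an exogenous fusion protein: HepG2 cells with transfected cis-regulated reporters, 24 h dosing, RT-PCR/capillary electrophoresis mRNA read-out, DMSO-normalised bidirectional fit.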

Test [14] in a line: ATG_SREBP_CIS: Attagene CIS-FACTORIAL HepG2 Assay for human Sterol Regulatory Element Binding (SREBP) (AID 2282962). The following applies: HepG2 Attagene cis-factorial SREBP reporter, mRNA; actives raise or lower the signal. In outline:
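In this cis-format assay, HepG2 liver cells express reporters controlled by promoter elements responsive to native transcription factors. Exposure lasts 24 h; reporter mRNA fluorescence from capillary electrophoresis gives the signal, fitted bidirectionally against DMSO.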

Test [15] deals with Signal transducer and activator of transcription 3 (Homo sapiens) (UniProt P40763). Description: ATG_STAT3_CIS: Attagene CIS-FACTORIAL HepG2 Assay for human Signal Transducer and Activator of Transcription 3 (STAT3) (AID 2282963). The following applies: HepG2, Attagene cis-factorial STAT3 reporter transcription; actives raise or lower the signal. The method, boiled down:
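Readout: fluorescent reporter mRNA fragments resolved by capillary electrophoresis. Setup: HepG2 transfected with MRTUs reporting endogenous transcription-factor activity, dosed 24 h. Gain or loss of signal fitted bidirectionally against DMSO control.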

Test [16] can be described thus: ATG_TA_CIS: Attagene CIS-FACTORIAL HepG2 Assay for human TA Basal Promoter (AID 2282964). The following applies: HepG2 Attagene CIS-factorial TA basal promoter reporter; actives raise or lower the signal. In outline: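 Read-out: fluorescent reporter-transcript fragments resolved by capillary electrophoresis after RT-PCR and HpaI digestion. Source: HepG2 cells carrying transiently transfected multi-reporter cis constructs, treated 24 h. Endpoint fitted bidirectionally relative to DMSO.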

The nature of test [17]: ATG_TCF_b_cat_CIS: Attagene CIS-FACTORIAL HepG2 Assay for human T-Cell-Factor with beta-catenin (TCF/b-cat) (AID 2282965). Conditions: HepG2 TCF/beta-catenin cis-reporter transcription, actives raise or lower the signal. The method, boiled down:
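HepG2, transient MRTU transfection, cis-element-driven reporters (endogenous TFs). 24 h compound exposure. Readout: reporter mRNA by RT-PCR + 6-FAM primer extension, HpaI digest, capillary electrophoresis. Gain/loss fit vs DMSO baseline.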

Test [18] can be described thus: ATG_M_32_CIS: Attagene CIS-FACTORIAL HepG2 Assay for M32 Transcription Factor (Internal Marker) (AID 2282949).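 Also: background control marker of the multiplexed CIS panel rather than a real target.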 Conditions: HepG2 Attagene cis-factorial M32 reporter, mRNA; actives raise or lower the signal. In outline: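 Using DMSO as baseline, bidirectional curve fits were applied to reporter mRNA signals. These came from transiently transfected HepG2 cells exposed for 24 h, with RNA analysed by RT-PCR, FAM primer extension, HpaI digestion and CE.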

The target of test [19] is Paired box protein Pax-6 (Homo sapiens) (UniProt P26367). Description: ATG_Pax6_CIS: Attagene CIS-FACTORIAL HepG2 Assay for human Paired Box 6 (PAX6) (AID 2282956). Conditions: HepG2 CIS-FACTORIAL PAX6 reporter transcription, RNA readout; actives raise or lower the signal. In outline:
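DMSO-referenced bidirectional fits of reporter mRNA fluorescence; HepG2 with transient cis-promoter MRTUs, 24 h post-dose, RT-PCR plus capillary electrophoresis detection.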

Test [20] can be described thus: ATG_RORE_CIS: Attagene CIS-FACTORIAL HepG2 Assay for human RAR-related Orphan Receptor Element (RORE) (AID 2282959). The following applies: HepG2 Attagene cis-factorial RORE reporter, mRNA; actives raise or lower the signal. In outline:
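Transiently transfected HepG2 reporter cells were treated 24 h. Reporter transcripts were detected by RT-PCR and capillary electrophoresis, with bidirectional fitting against DMSO.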

Sequence of Paired box protein Pax-6 (Homo sapiens) (P26367 whole entry, looked up): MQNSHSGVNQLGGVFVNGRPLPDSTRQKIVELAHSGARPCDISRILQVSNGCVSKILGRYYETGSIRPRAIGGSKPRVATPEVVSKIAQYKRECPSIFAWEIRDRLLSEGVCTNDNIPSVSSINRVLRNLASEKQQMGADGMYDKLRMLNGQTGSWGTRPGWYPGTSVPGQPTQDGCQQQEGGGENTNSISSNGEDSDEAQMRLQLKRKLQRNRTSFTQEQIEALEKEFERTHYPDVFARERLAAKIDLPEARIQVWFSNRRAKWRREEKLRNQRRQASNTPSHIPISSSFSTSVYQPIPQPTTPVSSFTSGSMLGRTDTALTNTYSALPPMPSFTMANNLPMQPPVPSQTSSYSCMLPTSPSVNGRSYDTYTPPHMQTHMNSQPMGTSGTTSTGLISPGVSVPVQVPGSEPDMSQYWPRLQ
Sequence of Transcription factor Sp1 (Homo sapiens) (P08047 whole entry, looked up, the tested form may be a part): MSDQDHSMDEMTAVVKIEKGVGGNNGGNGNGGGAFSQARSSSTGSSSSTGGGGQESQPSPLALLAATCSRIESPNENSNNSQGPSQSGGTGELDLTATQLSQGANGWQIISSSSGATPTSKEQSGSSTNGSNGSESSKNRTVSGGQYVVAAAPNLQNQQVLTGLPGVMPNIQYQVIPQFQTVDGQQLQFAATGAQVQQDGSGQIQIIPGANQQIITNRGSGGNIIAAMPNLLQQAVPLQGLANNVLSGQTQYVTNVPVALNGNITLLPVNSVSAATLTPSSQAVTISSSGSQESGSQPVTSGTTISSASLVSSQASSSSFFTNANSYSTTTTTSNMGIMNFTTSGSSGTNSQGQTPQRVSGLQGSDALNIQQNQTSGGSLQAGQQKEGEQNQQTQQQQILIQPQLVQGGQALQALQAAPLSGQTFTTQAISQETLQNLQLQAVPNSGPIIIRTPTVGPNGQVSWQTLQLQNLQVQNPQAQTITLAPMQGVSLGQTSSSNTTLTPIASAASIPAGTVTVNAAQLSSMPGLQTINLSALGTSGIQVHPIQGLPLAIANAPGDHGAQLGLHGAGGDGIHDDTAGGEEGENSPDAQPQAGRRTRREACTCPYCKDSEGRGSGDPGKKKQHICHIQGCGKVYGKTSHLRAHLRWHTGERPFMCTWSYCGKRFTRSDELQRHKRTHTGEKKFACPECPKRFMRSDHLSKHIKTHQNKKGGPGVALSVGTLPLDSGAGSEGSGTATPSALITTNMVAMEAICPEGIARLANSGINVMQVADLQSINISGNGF
Sequence of Bile acid receptor (Homo sapiens) (Q96RI1 whole entry, looked up): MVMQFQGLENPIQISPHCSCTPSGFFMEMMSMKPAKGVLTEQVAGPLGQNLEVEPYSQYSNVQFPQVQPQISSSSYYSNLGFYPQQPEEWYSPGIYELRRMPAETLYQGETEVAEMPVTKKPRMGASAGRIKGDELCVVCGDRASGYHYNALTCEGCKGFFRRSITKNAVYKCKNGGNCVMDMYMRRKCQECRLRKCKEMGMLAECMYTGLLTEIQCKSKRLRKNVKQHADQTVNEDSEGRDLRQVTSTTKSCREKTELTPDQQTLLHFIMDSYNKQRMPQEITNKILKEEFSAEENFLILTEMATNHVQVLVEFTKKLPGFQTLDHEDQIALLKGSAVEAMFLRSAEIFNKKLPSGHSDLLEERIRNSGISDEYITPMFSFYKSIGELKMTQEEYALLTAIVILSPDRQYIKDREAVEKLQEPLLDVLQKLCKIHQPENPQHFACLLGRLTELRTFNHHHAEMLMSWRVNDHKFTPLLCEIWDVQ
Sequence of Signal transducer and activator of transcription 3 (Homo sapiens) (P40763 whole entry, looked up, the tested form may be a part): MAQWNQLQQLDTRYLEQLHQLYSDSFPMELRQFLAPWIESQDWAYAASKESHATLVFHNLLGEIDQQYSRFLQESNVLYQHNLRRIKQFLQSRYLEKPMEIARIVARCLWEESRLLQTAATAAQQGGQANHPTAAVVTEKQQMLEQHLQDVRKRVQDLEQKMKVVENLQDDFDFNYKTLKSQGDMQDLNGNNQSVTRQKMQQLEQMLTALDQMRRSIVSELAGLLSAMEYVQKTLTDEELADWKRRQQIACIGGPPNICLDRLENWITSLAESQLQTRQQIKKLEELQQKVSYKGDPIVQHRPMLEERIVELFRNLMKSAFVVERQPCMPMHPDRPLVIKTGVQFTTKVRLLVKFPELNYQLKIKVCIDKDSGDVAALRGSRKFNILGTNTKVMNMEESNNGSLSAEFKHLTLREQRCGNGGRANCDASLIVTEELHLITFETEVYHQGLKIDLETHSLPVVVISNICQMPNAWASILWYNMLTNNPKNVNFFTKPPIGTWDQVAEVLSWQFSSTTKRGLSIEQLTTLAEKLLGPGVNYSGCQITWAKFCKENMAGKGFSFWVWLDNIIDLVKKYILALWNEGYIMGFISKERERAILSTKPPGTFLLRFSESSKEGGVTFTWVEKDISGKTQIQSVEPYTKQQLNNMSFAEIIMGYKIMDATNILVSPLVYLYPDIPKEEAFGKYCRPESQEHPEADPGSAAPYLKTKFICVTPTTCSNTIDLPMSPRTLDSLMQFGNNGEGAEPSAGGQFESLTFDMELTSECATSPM
Sequence of Hypoxia-inducible factor 1-alpha (Homo sapiens) (Q16665 whole entry, looked up): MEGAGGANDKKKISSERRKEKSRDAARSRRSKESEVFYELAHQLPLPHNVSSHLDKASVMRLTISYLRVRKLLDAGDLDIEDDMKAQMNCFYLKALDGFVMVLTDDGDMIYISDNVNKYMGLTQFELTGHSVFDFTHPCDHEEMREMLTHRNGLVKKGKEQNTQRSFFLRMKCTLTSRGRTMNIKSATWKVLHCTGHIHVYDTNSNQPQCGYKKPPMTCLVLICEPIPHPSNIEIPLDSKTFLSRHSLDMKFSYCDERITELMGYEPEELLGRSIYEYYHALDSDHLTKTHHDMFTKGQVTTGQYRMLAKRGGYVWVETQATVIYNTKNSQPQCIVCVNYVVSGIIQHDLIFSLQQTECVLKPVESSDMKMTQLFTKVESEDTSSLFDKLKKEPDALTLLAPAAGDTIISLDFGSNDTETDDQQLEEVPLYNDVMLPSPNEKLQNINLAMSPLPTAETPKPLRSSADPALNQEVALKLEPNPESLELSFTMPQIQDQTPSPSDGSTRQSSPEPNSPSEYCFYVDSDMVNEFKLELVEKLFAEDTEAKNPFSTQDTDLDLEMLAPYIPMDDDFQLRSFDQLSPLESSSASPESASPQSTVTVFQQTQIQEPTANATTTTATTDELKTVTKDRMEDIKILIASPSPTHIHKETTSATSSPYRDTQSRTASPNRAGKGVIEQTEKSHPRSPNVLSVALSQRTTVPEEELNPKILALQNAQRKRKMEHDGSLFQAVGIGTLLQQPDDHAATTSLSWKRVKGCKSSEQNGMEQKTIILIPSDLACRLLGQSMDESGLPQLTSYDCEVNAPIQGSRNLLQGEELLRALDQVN

A word on the AC50: it is the concentration giving half of the maximal activity seen. As to `O=[N+]([O-])c1ccc(O)cc1C(F)(F)F`, the call in [1], in [2], in [4], in test [5], in test [6] and in test [7] was inactive. Moreover, the outcome in test [9], in test [11], in test [12], in test [15], in [16] and in test [17] was inactive. For the same compound, the AC50 in [3] was 48 µM (active); in test [8], 61.1 µM (active); in test [10], 84.1 µM (active); in test [13], 100 µM (active); in test [14], 100 µM (active).
With `CCCCCCCCN1CCCC1=O`, the call in test [1], in [3], in test [18], in test [4], in test [6] and in test [7] was inactive. Further, the compound was classed as inactive in test [8], in [9], in [20], in test [12], in [13] and in test [14]. Also, the compound was called inactive in [16] and in test [17]. Also, the AC50 in test [5] is 147 µM (active); in test [19] it was 144 µM (active); in [10], 26.2 µM (active); in [15], 168 µM (active).
For `Clc1cc(Cl)c(-c2c(Cl)c(Cl)cc(Cl)c2Cl)cc1Cl`, the compound was classed as inactive in [1], in [2], in test [3], in test [18], in [5] and in test [6]. In addition, the compound was classed as inactive in test [7], in test [19], in test [11], in test [12], in test [15] and in test [16]. Further, the result in [17] was inactive. In addition, the concentration at half-maximal activity (AC50) in test [8] is 29.1 µM (active); in [10] it was 3.45 µM (active); in test [13] it was 50 µM (active); in [14], 50 µM (active).
Consider `Oc1c(Cl)cc(Cl)c(Cl)c1Cc1c(O)c(Cl)cc(Cl)c1Cl`, for which the outcome in test [1], in test [2], in test [18], in [6], in test [12] and in test [13] was inactive. In addition, the result in test [14], in test [15] and in [16] was inactive. The AC50 in [3] is 6 µM (active); in test [5], 8.52 µM (active); in [7], 17.1 µM (active); in test [8], 9.9 µM (active); in test [9] it was 1.12 µM (active); in test [19], 11.1 µM (active). The results for the AC50 in [10] and in test [17] were 0.802 µM (active) and 11.1 µM (active), respectively.
Regarding `O=C(CS)OCCOC(=O)CS`, the compound was called inactive in test [1], in test [18], in [4], in test [5], in test [6] and in [7]. Besides, the compound was classed as inactive in test [8], in test [9], in test [19], in [20], in [13] and in test [14]. The call in test [15], in test [16] and in test [17] was inactive. For the same compound, the values for the AC50 in [3], in test [10] and in test [11] were 57.8 µM (active), 37.8 µM (active) and 19.7 µM (active), respectively.
As to `CC(=O)CC(=O)Nc1ccc(C)cc1C`, the compound was classed as inactive in test [1], in test [2], in [3], in [18], in [5] and in test [6]. The outcome in [8], in test [9], in test [19], in test [10], in [11] and in test [20] was inactive. Also, the compound was classed as inactive in test [12], in [13], in test [14], in [15], in test [16] and in test [17].
On to `Cc1ncc[nH]1`, for which the compound was called inactive in test [1], in test [2], in test [3], in test [18], in [5] and in [6]. The call in [7], in test [8], in test [19], in test [10], in [11] and in test [20] was inactive. The call in [12], in [13], in test [14], in test [15], in [16] and in [17] was inactive.
